Source: PubChem BioAssay
Shown are actives, neighbours in structure and some others; about 3.5% of the full set was active somewhere.
MITF primary: MITF inhibitors, primary screen, biochemical, AlphaScreen, human; AID 1259374, 2018; hit rate 0.91% among 650,000; inhibition, % at 2.6 µM; AlphaScreen MITF homodimerization, bead proximity signal; in the data active = inhibition above about 50%;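 note: 0% = vehicle wells with protein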
FBW7 act: FBW7 E3 ligase activators, primary screen, biochemical, AlphaScreen, human | AlphaScreen FBW7–phospho-cyclin E peptide binding, activator screen | normalized activity (activation), % at 26.1 µM | hit rate 0.13% among 650,000; in the data active = normalized activity above about 1.9%;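 note: purified mutant Fbw7 with reduced substrate affinity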
TEAD-YAP block: TEAD-YAP interaction inhibition, primary screen, TEAD-YAP interaction inhibitor project, luminescence, HEK-TIYL cells | hit rate 1.4% among 640,000 | TEAD-Gal4/YAP UAS-luciferase luminescence | inhibition, % at 9.12 µM | AID 1259422, 2018; in the data active = inhibition above about 32%;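 note: 0% = median of test compound wells and 100% = reference inhibitor wells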
GPR151 activ: activators of human GPR151, primary screen, cell-based, PathHunter beta-arrestin, luminescence; G-protein coupled receptor 151 (Homo sapiens), Q8TDV0; PathHunter beta-arrestin GPR151 cells; activation, % at 11.2 µM; hit rate 1% among 650,000; AID 1508602, 2020; in the data active = activation above about 4.9%;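 note: 0% = median of compound wells and 100% = cells with positive control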
GPR151 confirm: GPR151 activators, triplicate retest, confirmation, cell-based, PathHunter beta-arrestin, luminescence; shares compounds with GPR151 activ; GPR151 PathHunter beta-arrestin cells, 90 min; % of EA-reagent control over plate median; 6,700 tested, under 10 active; activation, % at 11.2 µM;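 active = mean percent activation across replicates above the confirmation screen cutoff of 4.91%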
GPR119 counter: GPR119 activators in beta-arrestin cells, counter-screen for GPR151 activator project, cell-based, PathHunter beta-arrestin, luminescence, triplicate; 90 min; 0 = compound-well median, 100 = enzyme-acceptor control; shares compounds with GPR151 activ; activation, % at 11.2 µM; hit rate 0.3% among 6,700;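 active = mean percent activation in the counterscreen above 29.09%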;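 note: counterscreen on off-target GPR119 to flag nonselective hits from the GPR151 activator screen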
Target sequence (Q8TDV5 whole entry, looked up): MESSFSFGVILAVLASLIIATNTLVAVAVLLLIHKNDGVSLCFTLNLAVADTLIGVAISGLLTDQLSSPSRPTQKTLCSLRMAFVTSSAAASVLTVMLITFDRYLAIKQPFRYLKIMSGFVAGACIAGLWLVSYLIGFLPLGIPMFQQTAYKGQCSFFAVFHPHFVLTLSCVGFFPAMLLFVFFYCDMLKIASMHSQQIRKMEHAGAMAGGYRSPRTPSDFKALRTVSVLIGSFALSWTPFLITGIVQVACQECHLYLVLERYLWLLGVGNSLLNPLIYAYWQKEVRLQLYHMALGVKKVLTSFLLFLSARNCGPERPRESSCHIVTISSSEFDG
* = called active by the depositor.

For CCn1c(=O)c2c(nc3n(C)c(C)cn23)n(C)c1=O the results were MITF primary 6, FBW7 act 0, TEAD-YAP block 22, GPR151 activ 8.0*, GPR151 confirm 1 and GPR119 counter 2.
For CCc1nccn1CCC(=O)N1CCOc2ccc(CN(C)CCc3ccccn3)cc2C1 the results were MITF primary -11, FBW7 act 0, TEAD-YAP block 2 and GPR151 activ 0.
O=[N+]([O-])c1ccc2nc(CN3CCOCC3)[nH]c2c1 was read as MITF primary 2, FBW7 act 0, TEAD-YAP block -10 and GPR151 activ -1.
For Cc1onc(-c2ccccc2Cl)c1C(=O)Nc1ccc(Cc2ccncc2)cc1 the results were MITF primary 1, FBW7 act 0, TEAD-YAP block 4 and GPR151 activ -1.
Cc1ccc([N+](=O)[O-])cc1NC(=O)Cc1ccc(F)cc1 was read as MITF primary 7, FBW7 act 0, TEAD-YAP block 0, GPR151 activ 5.4*, GPR151 confirm -1 and GPR119 counter -11.
`O=C(Nc1ccc(S(=O)(=O)Nc2nccs2)cc1)c1ccc([N+](=O)[O-])cc1Cl` gave MITF primary 8, FBW7 act 0, TEAD-YAP block -2, GPR151 activ 5.2*, GPR151 confirm 0 and GPR119 counter -2.
Screening CCCN(CCC)CCCn1cnc2c([nH]c3ccc(F)cc32)c1=O returned MITF primary 9, FBW7 act 0, TEAD-YAP block 6 and GPR151 activ 5.
`CCOC(=O)c1cc2c(=O)n3ccccc3nc2n(CCOC)c1=NC(=O)C(C)(C)C` gave MITF primary -1, FBW7 act 0, TEAD-YAP block 1 and GPR151 activ 2.
Screening COc1ccc(S(=O)(=O)n2nc(C)cc2C)cc1 returned MITF primary -1, FBW7 act 1, TEAD-YAP block 0, GPR151 activ 5.0*, GPR151 confirm 0 and GPR119 counter -3.
For Cc1nc2ncnn2c(N2CCC(C(=O)Nc3ccc(F)cc3)CC2)c1C the results were MITF primary -11, FBW7 act 0, TEAD-YAP block 8, GPR151 activ 5.4*, GPR151 confirm 0 and GPR119 counter 9.
`O=C(Nc1ccc(Br)cc1F)NC1CCCCC1` gave MITF primary -4, FBW7 act 0, TEAD-YAP block -45, GPR151 activ 6.6*, GPR151 confirm 1 and GPR119 counter 0.
Screening CCOc1ccc(Cl)cc1S(=O)(=O)N1CCN(c2ccc(F)cc2)CC1 returned MITF primary 2, FBW7 act 0, TEAD-YAP block 12, GPR151 activ 5.0*, GPR151 confirm 0 and GPR119 counter -3.
`CCOc1ccc(NC(=O)CNC(=O)C2CCCCC2)cc1` gave MITF primary 6, FBW7 act 0, TEAD-YAP block -1 and GPR151 activ 2.
For COc1ccc(S(=O)(=O)Nc2cccc([N+](=O)[O-])c2)c(Cl)c1Cl the results were MITF primary -3, FBW7 act 0, TEAD-YAP block 13, GPR151 activ 5.2*, GPR151 confirm -1 and GPR119 counter -4.
Screening O=C(c1ccc(N2CCCCC2)c([N+](=O)[O-])c1)N1CCOCC1 returned MITF primary 2, FBW7 act 0, TEAD-YAP block -10 and GPR151 activ 0.
COc1ccc(-c2cc(=O)oc3c(O)c(O)ccc23)cc1 was read as MITF primary -3, FBW7 act 0, TEAD-YAP block 14, GPR151 activ 8.2*, GPR151 confirm -1 and GPR119 counter 1.
For COc1ccc(C2Nc3ccccc3S(=O)(=O)N2Cc2ccccc2)cc1[N+](=O)[O-] (stereo not drawn) the results were MITF primary -7, FBW7 act 0, TEAD-YAP block -3 and GPR151 activ 0.
Screening O=c1[nH]c(N2CCCCC2)nc2c1CCN(CC1CCC=CO1)C2 (stereo not drawn) returned MITF primary -8, FBW7 act 0, TEAD-YAP block -4 and GPR151 activ 0.
For COc1ccc(C)cc1-n1cnc2cc(C(=O)O)ccc21 the results were MITF primary 4, FBW7 act 0, TEAD-YAP block -4, GPR151 activ 7.7*, GPR151 confirm -1 and GPR119 counter 3.
`CCOC(=O)c1cc2cccc(NS(=O)(=O)c3cccs3)c2[nH]1` gave MITF primary 6, FBW7 act 0, TEAD-YAP block 4 and GPR151 activ -2.
`CCOc1ccc(NCC(=O)N/N=C/c2ccccc2O)cc1` gave MITF primary 10, FBW7 act 0, TEAD-YAP block 5, GPR151 activ 5.4*, GPR151 confirm 1 and GPR119 counter -16.
C=CCNc1ncnc2c1cnn2-c1ccc(C)cc1C was read as MITF primary 8, FBW7 act 0, TEAD-YAP block -8 and GPR151 activ 0.
For COc1ccccc1N(CC(=O)N(C)C)S(C)(=O)=O the results were MITF primary 16, FBW7 act 0, TEAD-YAP block 8, GPR151 activ 6.1*, GPR151 confirm 1 and GPR119 counter 17.
COc1cc2[nH]c(=S)n(C3CC3)c(=O)c2cc1OC was read as MITF primary 10, FBW7 act 0, TEAD-YAP block 19 and GPR151 activ 1.
Screening CS(=O)(=O)N(CC(=O)NC1CC2CCC1C2)c1ccc(F)c(Cl)c1 (stereo not drawn) returned MITF primary 10, FBW7 act 0, TEAD-YAP block 1, GPR151 activ 7.8*, GPR151 confirm 0 and GPR119 counter -5.
CCn1cnc2sc(C(=O)Nc3ccc(F)cc3F)c(C)c2c1=O was read as MITF primary 6, FBW7 act 0, TEAD-YAP block -26 and GPR151 activ -5.
For CCCc1cc(=O)[nH]c(SCC(=O)N2CCN(c3ccccc3OC)CC2)n1 the results were MITF primary 3, FBW7 act 0, TEAD-YAP block 7, GPR151 activ 6.7*, GPR151 confirm -1 and GPR119 counter -9.
Cc1oc2cc(OCC(=O)O)ccc2c(=O)c1-c1ccc(Br)cc1 was read as MITF primary -3, FBW7 act 0, TEAD-YAP block -2 and GPR151 activ 1.
COc1ccccc1Nc1c2c(nc3ncnn13)CCC2 was read as MITF primary 1, FBW7 act 0, TEAD-YAP block -7 and GPR151 activ 0.
